A short description of assay [1]: NS1 protein of Zika virus - qHTS assay to identify small molecule inhibitors in human HEK 293 cells (AID 1347053). Further: series mostly up to about 46 µM; nearly all actives have a fitted effect of over 55% in size. The method in brief: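 Inhibition of NS1 expression was scored in HEK 293 cells given compound 1 h ahead of MR766 virus (MOI = 0.5). Following 24 h at 37 C, two anti-NS1 antibodies generated a TR-FRET signal, scaled between uninfected and infected controls.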

For assay [2], the target named is T1, Tyrosine-protein phosphatase non-receptor type substrate 1 (Homo sapiens) + Leukocyte surface antigen CD47 (Homo sapiens) (UniProt P78324+Q08722). The assay is described as follows: CD47-SIRPalpha protein protein interaction - LANCE assay qHTS validation (AID 1347057; active means well fitted curve in the direction sought with a large enough effect in the signal ratio, with a control signal flat, not every such curve was filed as active; the % refers to the signal ratio). Put shortly:
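First, His-tagged CD47 and Eu-labelled anti-His antibody met the compound for 30 min; next, site-specifically biotinylated SIRPalpha was added for 30 min; finally streptavidin-APC was added before reading the TR-FRET ratio.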
On the technique in general: Time-resolved FRET reads energy transfer from a long-lived donor to a nearby acceptor.

The target in assay [3] is T1, Tyrosine-protein phosphatase non-receptor type substrate 1 (Homo sapiens) + Leukocyte surface antigen CD47 (Homo sapiens). Put plainly: CD47-SIRPalpha protein protein interaction - HTRF assay qHTS validation (AID 1347058; active means well fitted curve in the direction sought with a large enough effect in the signal ratio, not every such curve was filed as active; the % refers to the signal ratio; further: series mostly up to about 38 µM). The method in brief:
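TR-FRET read (Ch1/Ch2 ratio) of soluble extracellular CD47 and Avi-biotinylated SIRPalpha domains in PBS pH 7.4 with 0.05% IGEPAL; 7-point compound titration. Sequential 30 min room-temperature steps; non-biotinylated SIRPalpha as control inhibitor.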

In assay [4] the target is Parathyroid hormone/parathyroid hormone-related peptide receptor (Homo sapiens) (UniProt Q03431). Put plainly: qHTS for PTHR1 Agonists: Optimization Screen against the NCGC LOPAC library (AID 1347079).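 Further: GloSensor cAMP luminescence in HEK-293 GP2 cells expressing human PTHR1 with IBMX.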 Further: potency means the concentration at half of the fitted maximal effect. The method in brief:
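Agonist readout: GloSensor cAMP luminescence, read after 15 min at room temperature. HEK-293-derived GP2 line carries PTHR1; compounds tested as a titration for 1 hr at 37C in presence of IBMX. M-PTH (1-15) served as control.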

The target in assay [5] is N-terminal Xaa-Pro-Lys N-methyltransferase 1 (Homo sapiens) (UniProt Q9BV86). Put plainly: qHTS Assay for Inhibitors of N-terminal methyltransferase 1 (NTMT1): LOPAC validation of the NTMT1 SAHH-coupled ThioGlo3 Assay (AID 1347143). Further: nearly all actives have a fitted effect of over 70% in size. Further: potency means the concentration at half of the fitted maximal effect. The method in brief: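 Fluorescence read-out (excitation 340nm, emission 450nm) of SAH-derived thiol, measured via SAHH coupling and ThioGlo3, taken immediately and after a 30 min room-temperature reaction, then normalized to the background read. Enzyme: NTMT1 at 125nM; cofactor SAM 100uM in the added reagent.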
(In qHTS, concentration-response curves come from the screen itself.)

The test system of assay [6] is Zika virus NS2B-NS3 protease (unlinked). Put plainly: Optimization of GU AMC qHTS for Zika virus inhibitors: Unlinked NS2B-NS3 protease assay (AID 1347151). Further: nearly all actives have a fitted effect of over 80% in size. Further: potency means the concentration at half of the fitted maximal effect. The method in brief:
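Noncovalent complex of NS2B hydrophilic domain and NS3 protease domain, 25 nM final, in 10 mM Tris-HCl pH 8.0, 0.01% Tween 20. AMC fluorescence change over 15 min at room temperature was fitted to a 4-parameter Hill equation.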

For assay [7], the target named is T1, Tyrosine-protein phosphatase non-receptor type substrate 1 (Homo sapiens) + Leukocyte surface antigen CD47 (Homo sapiens). The assay is described as follows: CD47-SIRPalpha protein protein interaction - Alpha assay qHTS validation (AID 1347059).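 Further: bead proximity luminescence from CD47 binding SIRPalpha after compound preincubation with SIRPalpha.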 The method in brief:
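Soluble extracellular domains: Avi-tag biotinylated SIRPalpha (25 nM) preincubated 30 min RT with compound, then 6His-CD47 (12.5 nM) 30 min; Ni-NTA acceptor and streptavidin donor beads (10 ug/mL) 30 min, AlphaScreen read. PBS pH 7.4, 0.05% IGEPAL.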

Assay [8] relates to Zika virus NS2B-NS3 protease (linked construct). Put plainly: Confirmatory screen NINDS AMC qHTS for Zika virus inhibitors (AID 1347152).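 Further: AMC fluorescence gain from cleaved Bz-Nle-KRR-AMC substrate over 15 min; top concentration of the series differs between compounds; nearly all actives have a fitted effect of over 70% in size.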 Put shortly:
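Purified NS2B-NS3 protease with NS2B hydrophilic domain linked to NS3 protease domain by flexible linker, 1 nM final in 10 mM Tris-HCl pH 8.0, 0.01% Tween 20. Compounds preincubated 15 min, room temperature; Bz-Nle-KRR-AMC 10 microM (Km 18.3 µM); 15-min fluorescence change, 4-parameter Hill fit.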

Assay [9] has as its system Zika virus NS2B-NS3 protease (unlinked complex). Put plainly: Confirmatory screen GU AMC qHTS for Zika virus inhibitors (AID 1347153). Further: nearly all actives have a fitted effect of over 70% in size. Put shortly:
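Compounds were preincubated 15 min at room temperature with 25 nM noncovalent NS2B-NS3 protease at pH 8.0; AMC substrate added at 10 microM and 15-min fluorescence gain (340/450 nm) converted to percent inhibition, fitted 4-parameter.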

The target of assay [10] is Furin (Homo sapiens) (UniProt P09958). Put plainly: Furin counterscreen qHTS for Zika virus inhibitors (AID 1347149).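 Further: purified recombinant full-length human furin enzyme at 5 nM; fluorescence gain from furin cutting a BOC-RVRR-AMC peptide substrate over 15 min; top concentration of the series differs between compounds; nearly all actives have a fitted effect of over 70% in size.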 The method in brief:
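Fluorogenic cleavage of BOC-RVRR-AMC (2 microM final, Km ~15 µM) was monitored (ex 340, em 450 nm) at 37C after 15 min RT preincubation of 5 nM furin with compounds in HEPES pH 7.0 buffer with CaCl2 and Triton X-100. Percent inhibition was fitted to a 4-parameter Hill curve.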
(A counterscreen serves to expose hits that act by an unwanted route or on another target.)

Each structure is given as a SMILES string. Inconclusive results are not listed. Active and inactive are the calls of the source. Unless noted, the call rests on the fitted dose curve; in most records, active means well fitted curve in the direction sought with a large enough effect; inconclusive means small, poorly fitted or top-dose-only effect, or another doubt; inactive means no such curve, though single readings can be large; an effect the other way counts as inactive or inconclusive.

Data on 30 compounds can be found in PubChem BioAssay (NCATS).

N-terminal Xaa-Pro-Lys N-methyltransferase 1 (Homo sapiens), sequence (Q9BV86 whole entry, looked up): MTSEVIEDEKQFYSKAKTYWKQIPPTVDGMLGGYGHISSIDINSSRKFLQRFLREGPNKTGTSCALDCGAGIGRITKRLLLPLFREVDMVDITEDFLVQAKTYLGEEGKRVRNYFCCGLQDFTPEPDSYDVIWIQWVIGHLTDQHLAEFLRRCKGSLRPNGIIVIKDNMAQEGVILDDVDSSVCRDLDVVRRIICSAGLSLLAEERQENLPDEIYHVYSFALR
Parathyroid hormone/parathyroid hormone-related peptide receptor (Homo sapiens), sequence (Q03431 whole entry, looked up): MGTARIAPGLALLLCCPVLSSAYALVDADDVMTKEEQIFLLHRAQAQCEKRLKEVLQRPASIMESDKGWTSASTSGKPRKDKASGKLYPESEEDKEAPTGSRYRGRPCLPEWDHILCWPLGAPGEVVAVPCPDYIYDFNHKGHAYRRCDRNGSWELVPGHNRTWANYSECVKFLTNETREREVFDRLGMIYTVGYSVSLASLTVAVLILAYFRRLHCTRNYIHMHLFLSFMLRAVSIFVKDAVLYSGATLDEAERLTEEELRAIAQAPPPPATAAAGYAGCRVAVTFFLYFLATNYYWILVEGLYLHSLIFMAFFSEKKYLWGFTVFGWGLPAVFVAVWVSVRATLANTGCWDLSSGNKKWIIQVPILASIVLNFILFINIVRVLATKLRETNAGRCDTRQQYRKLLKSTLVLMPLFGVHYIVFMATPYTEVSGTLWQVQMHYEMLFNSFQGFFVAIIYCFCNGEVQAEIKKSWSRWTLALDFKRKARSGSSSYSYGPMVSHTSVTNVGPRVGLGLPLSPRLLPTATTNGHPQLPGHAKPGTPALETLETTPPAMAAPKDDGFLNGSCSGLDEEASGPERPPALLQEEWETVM
T1 sequence (P78324 whole entry, looked up): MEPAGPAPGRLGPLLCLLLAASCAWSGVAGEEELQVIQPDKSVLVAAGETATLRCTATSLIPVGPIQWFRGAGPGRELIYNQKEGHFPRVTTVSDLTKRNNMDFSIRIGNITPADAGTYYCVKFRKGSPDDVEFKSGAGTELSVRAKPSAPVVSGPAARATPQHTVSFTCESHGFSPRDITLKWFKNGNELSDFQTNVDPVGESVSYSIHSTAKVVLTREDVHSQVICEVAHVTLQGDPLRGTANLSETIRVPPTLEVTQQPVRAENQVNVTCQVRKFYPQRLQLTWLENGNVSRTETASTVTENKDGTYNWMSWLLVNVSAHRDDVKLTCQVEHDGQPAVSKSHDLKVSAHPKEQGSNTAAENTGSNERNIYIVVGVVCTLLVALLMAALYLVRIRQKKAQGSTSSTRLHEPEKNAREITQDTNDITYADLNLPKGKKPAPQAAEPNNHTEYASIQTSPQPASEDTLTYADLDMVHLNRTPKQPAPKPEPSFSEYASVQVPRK
T1 sequence (Q08722 whole entry, looked up): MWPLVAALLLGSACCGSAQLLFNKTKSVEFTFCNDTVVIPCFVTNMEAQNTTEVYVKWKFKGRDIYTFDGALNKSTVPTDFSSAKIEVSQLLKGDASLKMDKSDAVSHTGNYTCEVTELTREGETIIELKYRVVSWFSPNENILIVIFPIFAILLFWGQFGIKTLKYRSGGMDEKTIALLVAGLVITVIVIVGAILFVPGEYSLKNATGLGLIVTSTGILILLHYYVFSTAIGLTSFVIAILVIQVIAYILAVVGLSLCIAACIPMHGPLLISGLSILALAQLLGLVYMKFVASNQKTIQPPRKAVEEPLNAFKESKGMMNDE
Furin (Homo sapiens), sequence (P09958 whole entry, looked up): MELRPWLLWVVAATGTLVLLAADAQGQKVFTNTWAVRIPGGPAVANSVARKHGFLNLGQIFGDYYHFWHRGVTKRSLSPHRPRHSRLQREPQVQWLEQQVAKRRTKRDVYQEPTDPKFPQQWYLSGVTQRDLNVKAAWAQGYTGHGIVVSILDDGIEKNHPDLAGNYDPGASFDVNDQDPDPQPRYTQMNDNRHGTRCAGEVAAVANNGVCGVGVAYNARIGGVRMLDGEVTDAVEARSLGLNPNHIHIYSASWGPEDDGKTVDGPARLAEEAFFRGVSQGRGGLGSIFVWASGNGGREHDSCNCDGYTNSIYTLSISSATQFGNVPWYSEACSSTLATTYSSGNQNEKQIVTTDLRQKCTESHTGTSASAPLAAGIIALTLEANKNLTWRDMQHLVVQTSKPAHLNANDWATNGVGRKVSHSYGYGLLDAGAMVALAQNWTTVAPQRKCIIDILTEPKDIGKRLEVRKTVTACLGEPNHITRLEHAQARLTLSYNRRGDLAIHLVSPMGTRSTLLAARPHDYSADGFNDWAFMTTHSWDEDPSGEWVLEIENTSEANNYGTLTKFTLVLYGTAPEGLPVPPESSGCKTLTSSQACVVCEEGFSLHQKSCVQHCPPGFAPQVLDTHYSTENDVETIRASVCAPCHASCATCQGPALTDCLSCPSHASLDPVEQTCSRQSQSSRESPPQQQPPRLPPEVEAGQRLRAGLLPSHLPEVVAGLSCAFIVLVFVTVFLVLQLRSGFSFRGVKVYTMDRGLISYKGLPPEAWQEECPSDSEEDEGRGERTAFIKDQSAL

Turning to `NC(N)=NC(N)=Nc1cccc(Cl)c1`, the Potency entry in assay [1], in assay [2], in assay [4], in assay [5] and in [6] was “inactive” in each case. For the same compound, in [3], the result was inactive.

As to `CCCCCCC(=O)OC1CC(C)(C)NC(C)(C)C1`, the Potency entry in assay [1], in [2], in [7], in assay [4] and in assay [5] was “inactive” in each case.

With `CCCCCC[C@@H]([C@@H](C)O)n1cnc2c(N)ncnc21`, the Potency result in assay [1], in [2], in [4] and in assay [6] was “inactive” throughout. The result in assay [3] was inactive.

For `CCN(c1nc(N)c(C(=O)N=C(N)N)nc1Cl)C(C)C`, the Potency result in [1], in assay [2], in [7], in [4] and in assay [5] was “inactive” each time.

As for `O=C(O)Cc1ccc(O)c(O)c1`, the Potency entry in assay [1], in assay [2], in assay [7], in assay [4] and in [6] was “inactive” throughout. The Potency in assay [5] is 31.6 µM (active).

`Nc1nc2ccc(Cl)cc2c2nc(-c3ccco3)nn12`: the Potency result in assay [1], in [2], in assay [8] and in assay [9] was “inactive” in each case. In addition, the result in assay [3] was inactive. Moreover, the Potency in assay [4] is 6.7 µM (active); in assay [5], 12.6 µM (active).

On to `C=C(C)C1CC=C(C(=O)O)CC1` (configuration not stated), for which the Potency result in assay [1], in assay [2], in assay [7], in assay [4], in assay [5] and in assay [6] was “inactive” each time.

As for `O=C(O)c1ccccc1Nc1cccc(OCc2ccc3ccccc3n2)c1`, the Potency result in assay [1], in assay [2], in [4] and in assay [10] was “inactive” in each case. For the same compound, in [3], the result was inactive. The Potency in assay [6] was 29.9 µM (active).

`CCCCCC(O)CCCC(=O)O` (configuration not stated): the Potency entry in [1], in assay [2], in assay [7], in assay [4], in [5] and in [6] was “inactive” in each case.

Regarding `CC(C)C[C@H](NC(=O)[C@H](O)[C@H](N)Cc1ccccc1)C(=O)O`, the Potency result in [1], in assay [2], in assay [7], in assay [4], in [5] and in assay [6] was “inactive” throughout.

As for `CCCCC[C@H](CC(=O)NO)C(=O)N[C@H](C(=O)N1CCC[C@H]1CO)C(C)C`, the Potency result in [1], in [2], in assay [7], in assay [4] and in [5] was “inactive” each time.

Regarding `O=[N+]([O-])c1cccc2c(Br)[nH]nc12`, the Potency result in [1], in assay [2], in assay [7] and in assay [6] was “inactive” each time.

As for `CC(C)(C)c1ccc(/C=C/C(=O)Nc2ccc3c(c2)OCCO3)cc1`, the Potency entry in assay [1], in assay [2], in [7], in assay [4] and in assay [6] was “inactive” each time.

Take `Cn1cc(C(=O)OCC2CCN(CCNS(C)(=O)=O)CC2)c2ccccc21`: the Potency result in assay [1], in assay [2], in assay [7], in [4], in [5] and in [6] was “inactive” throughout.

On to `COc1ccccc1N1CCN(CCCCNC(=O)c2ccc3ccccc3c2)CC1`, for which the Potency result in [1], in assay [2], in assay [7], in assay [4], in assay [5] and in [6] was “inactive” throughout.

Turning to `O=c1cc(O)cc(/C=C/c2ccc(O)c(O)c2)o1`, the Potency result in assay [1], in [2], in [7] and in assay [4] was “inactive” each time. Further, the Potency is 44.7 µM (active) in assay [5] and 13.4 µM (active) in assay [6].

On to `CCC(=O)N1CCN(C(=O)c2ccccc2)CC1`, for which the Potency result in assay [1], in [2], in [7], in [4], in [5] and in assay [6] was “inactive” in each case.

Take `O=C(O)/C(=C/c1c(C(=O)O)[nH]c2cc(Cl)cc(Cl)c12)c1ccccc1`: the Potency result in assay [1], in assay [2], in [7], in [4], in assay [5] and in [6] was “inactive” in each case.

Regarding `N#CC(C#N)=C(N)/C(C#N)=C/c1ccc(O)cc1`, the Potency result in [1], in [2], in assay [7], in assay [4] and in assay [6] was “inactive” throughout.

`CN(C)C(=O)/N=N/C(=O)N(C)C`: the Potency entry in [1], in assay [2], in [7], in assay [4] and in assay [6] was “inactive” throughout. In [5], the Potency is 7.08 µM (active).

For `COc1ccc(-c2cc3ncc(C)n3c(Nc3ncccc3C(N)=O)n2)cc1OC`, the Potency result in [1], in assay [2], in [7] and in [4] was “inactive” throughout. The Potency in assay [5] was 56.2 µM (active); in assay [6], 26.7 µM (active).

For the compound `CC(C)[C@@H]1CC[C@@H](C)C[C@@H]1P(=O)(c1ccccc1)c1ccccc1`, the Potency entry in [1], in assay [2], in assay [7], in assay [4], in [5] and in assay [6] was “inactive” throughout.

Take `N#Cc1cc([N+](=O)[O-])c2sc(C(N)=O)[n+]([O-])c2c1`: the Potency entry in [1], in [2], in assay [7], in [4] and in [6] was “inactive” in each case.

With `CC[N+](CC)(CC)CC(=O)Nc1c(C)cccc1C`, the Potency result in assay [1], in assay [2], in [7], in assay [4], in assay [5] and in assay [6] was “inactive” in each case.

As for `N#CC(=C(\N)Sc1ccccc1N)/C(C#N)=C(/N)Sc1ccccc1N`, the Potency result in [1], in [2] and in assay [7] was “inactive” each time. In addition, in assay [5], the Potency is 56.2 µM (active).

`Oc1ccc(/C=C/c2ccc(/C=C/c3ccc(O)cc3)c(Br)c2)cc1`: the Potency entry in [1], in [2], in [7], in assay [4], in assay [5] and in [6] was “inactive” each time.

As for `CN1CCN(c2nc3cc(C(F)(F)F)ccc3n3cccc23)CC1`, the Potency entry in assay [1] and in assay [4] was “inactive” each time. The result in assay [2] was inactive. In addition, the Potency in assay [5] was 39.8 µM (active).

As to `CSc1nc(N)c2ncn([C@@H]3O[C@H](COP(=O)(O)OP(=O)(O)O)C(O)[C@H]3O)c2n1` (some centres not stated), the Potency result in assay [1], in assay [2], in [7], in assay [4] and in assay [6] was “inactive” each time.

In the case of `CC1CNCCN1S(=O)(=O)c1cccc2cnccc12` (configuration not stated), the Potency entry in assay [1], in assay [2], in assay [7], in [4], in assay [5] and in assay [6] was “inactive” each time.

As for `N[C@@H](CCCC(=O)O)C(=O)O`, the Potency entry in [1], in assay [2], in assay [7], in assay [4], in [5] and in assay [6] was “inactive” throughout.
